One may read the inhibition as the change of the read-out against control, counted positive when it falls.

Hit rate of the full screen: of about 220,000 compounds, about 910 (0.41%) were called active.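 How the source made its calls: active means primary inhibition above the hit cutoff, then over 50% inhibition at one or more dose response concentrations (cut at about 23% in these data, passing the limit was not always enough); inconclusive means conflicting primary data, or primary hits not chosen for dose response; inactive means low primary inhibition, or under 50% at every dose.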 This excerpt belongs to a sample that is enriched for actives. Potency and affinity values are given separately.

Sequence of Aminopeptidase N (Plasmodium falciparum (isolate 3D7)) (O96935 whole entry, looked up): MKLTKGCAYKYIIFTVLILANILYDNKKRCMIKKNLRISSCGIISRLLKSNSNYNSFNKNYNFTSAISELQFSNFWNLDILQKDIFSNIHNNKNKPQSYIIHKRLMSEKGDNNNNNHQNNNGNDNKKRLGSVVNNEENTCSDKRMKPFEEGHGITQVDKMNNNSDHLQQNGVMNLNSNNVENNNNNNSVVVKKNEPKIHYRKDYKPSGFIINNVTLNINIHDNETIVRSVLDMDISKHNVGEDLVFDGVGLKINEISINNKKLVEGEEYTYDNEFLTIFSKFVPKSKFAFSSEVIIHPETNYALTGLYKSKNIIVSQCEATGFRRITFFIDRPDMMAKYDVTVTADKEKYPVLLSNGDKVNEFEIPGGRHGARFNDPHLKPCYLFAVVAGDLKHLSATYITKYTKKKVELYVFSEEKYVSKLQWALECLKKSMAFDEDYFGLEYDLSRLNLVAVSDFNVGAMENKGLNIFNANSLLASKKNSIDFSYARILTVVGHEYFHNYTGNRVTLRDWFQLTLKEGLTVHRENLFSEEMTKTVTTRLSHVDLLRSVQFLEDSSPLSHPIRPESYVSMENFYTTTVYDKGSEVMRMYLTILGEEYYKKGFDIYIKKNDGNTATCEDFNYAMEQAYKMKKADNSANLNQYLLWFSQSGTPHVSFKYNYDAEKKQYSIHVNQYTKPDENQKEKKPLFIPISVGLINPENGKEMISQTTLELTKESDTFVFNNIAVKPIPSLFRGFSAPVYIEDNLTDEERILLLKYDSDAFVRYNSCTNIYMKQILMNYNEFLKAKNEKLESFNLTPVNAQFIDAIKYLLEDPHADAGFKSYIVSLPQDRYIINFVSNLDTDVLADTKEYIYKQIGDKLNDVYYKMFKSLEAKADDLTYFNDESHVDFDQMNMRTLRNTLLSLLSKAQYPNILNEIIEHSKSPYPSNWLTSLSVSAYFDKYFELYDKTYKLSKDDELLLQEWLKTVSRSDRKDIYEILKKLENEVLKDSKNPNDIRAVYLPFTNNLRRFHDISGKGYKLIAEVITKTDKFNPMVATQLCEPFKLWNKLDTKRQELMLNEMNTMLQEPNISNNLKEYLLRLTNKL

This experiment has as its target Aminopeptidase N (Plasmodium falciparum (isolate 3D7)) (UniProt O96935). Nature of the experiment: malaria alanyl aminopeptidase activity blockers – biochemical, fluorogenic H-Leu-NHMec substrate, 1536-well (AID 1445).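 Further: plate controls were DMSO full reaction for no effect and no enzyme background for full effect.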 The following applies: recombinant M1AAP, H-Leu-NHMec fluorogenic kinetic assay; at 30 µM, stronger effect = higher value unless noted.
In the case of `COC1=C(Nc2ccccc2OC)C(=O)c2ccccc2C1=O`, the inhibition is 7.8% (inactive).
On to `O=S(=O)(c1ccccc1)c1nc(NCc2ccccc2)sc1Cl`, for which the inhibition was 3.65% (inactive).
In the case of `Cc1ccc(C)n1NC(=O)c1ccc(O)cc1` it was 17% (inactive); in that of `COc1cccc(/C=N\NC(=O)c2sc(N)nc2C)c1OC`, 24.5% (active); in that of `Cc1cc2oc(=O)cc(CN3CCOCC3)c2cc1C`, 11.2% (inactive).
Regarding `O=S(=O)(Nc1nc2ccc(S(=O)(=O)N3CCCC3)cc2s1)c1ccc(F)cc1`, the inhibition was 17.8% (inactive).
Take `O=C(Nc1cccc(NC(=O)c2cccs2)c1)c1ccco1`: the inhibition was 14.8% (inactive).
For `NNC(=O)c1cc2c(s1)-c1cc(Cl)ccc1SC2`, the inhibition is 3.34% (inactive).
In the case of `Cc1ccn2c(NCc3ccc4c(c3)OCO4)c(-c3ccc(O)cc3)nc2c1` it was 3.37% (inactive).
In the case of `CCS(=O)(=O)Nc1ccc(-c2nc3cccnc3s2)cc1` it was 11.6% (inactive).
In the case of `Nc1ccc2nc(-c3ccccc3)[nH]c2c1` it was 1.94% (inactive); in that of `COc1ccccc1NC(=O)C1=C(C)NC(=O)NC1c1ccccc1F` (centres undefined), 5.11% (inactive); in that of `O=C(/C=C/c1ccc(S(=O)(=O)N2CCOCC2)cc1)NCc1ccc(Cl)cc1`, -0.73% (inactive).
For the compound `COc1ccc(-n2nnnc2SCC(=O)N2CCCC2)cc1OC`, the inhibition was 0.63% (inactive).
The value for `Cn1c(=O)c(C(=O)COc2ccc(F)cc2Cl)c(N)n(Cc2ccccc2)c1=O` was 6.9% (inactive); that for `O=C1c2ccccc2NC2(CCCC2)N1NS(=O)(=O)c1ccccc1` was 7.28% (inactive).
Consider `CN(C)c1ccc(/C=N/NC(=O)c2cccc(N3CCCC3=O)c2)cc1`, for which the inhibition is 4.11% (inactive).
In the case of `O=c1c2[nH]c3ccccc3c2ncn1CCN1CCCCC1` it was 8.11% (inactive); in that of `O=C(O)c1cccc(S(=O)(=O)Nc2ccc3oc(=O)sc3c2)c1`, 89.5% (inactive); in that of `Cc1ccc(NC(=O)CN2C(=O)S/C(=C\c3ccc(-c4cccc(C(=O)O)c4C)o3)C2=O)cc1C`, 8.24% (inactive).
In the case of `CCNC(=O)COC(=O)C1CCC(=O)N(c2ccc(OC)cc2)C1c1ccc(OC)cc1` (centres undefined) it was 12.7% (inactive); in that of `O=[N+]([O-])c1ccc(-c2ccc(/C=N/O)o2)cc1`, 2.25% (inactive).
For `COCCNC(=S)Nc1ccc(N2CCCCC2)cc1`, the inhibition was 2.09% (inactive).
In the case of `O=[N+]([O-])c1ccc(-c2ccc(/C=N/c3c(-c4ccco4)nc4ccccn34)o2)c(Cl)c1` it was 8.98% (inactive).
Turning to `O=C(Nn1c(-c2ccccc2)nc2ccccc2c1=O)c1ccco1`, the inhibition was 15.6% (inactive).
In the case of `CC(=O)N1CCN(c2ccc(NC(=O)C(C)Oc3ccc(Cl)cc3Cl)cc2)CC1` (centres undefined) it was 4.51% (inactive); in that of `O=C(C1=C(O)C(=O)N(CCc2ccccc2)C1c1cccnc1)c1ccco1` (centres undefined), 9.09% (inactive).
In the case of `CCOC(=O)CC1C(=O)NCCN1C(=O)c1cc2c(=O)n3cccc(C)c3nc2s1` (centres undefined) it was 11.1% (inactive); in that of `Cn1cc(Br)c(C(=O)Nc2ncc(Br)s2)n1`, 3.9% (inactive); in that of `COC(=O)CN1C(c2ccc(Cl)cc2)=Nc2ccc(Cl)cc2C1c1ccccc1` (centres undefined), 8.62% (inactive).
Take `COC(=O)c1ccc(N(C(=O)CNC(=O)c2ccco2)C(C(=O)NC2CCCC2)c2ccco2)cc1` (centres undefined): the inhibition is -1.68% (inactive).
`COc1ccc(-n2c(Cc3cccn3C)nnc2SCC(=O)Nc2ccc(F)cc2)cc1`: the inhibition is 12% (inactive).
The value for `Cc1cccc(OCC(=O)Nc2cc(S(=O)(=O)N3CCCCC3)ccc2N2CCN(C)CC2)c1` was 5.64% (inactive); that for `Oc1[nH]c2ccccc2c1/C=N/N1CCCCC1` was -0.99% (inactive).
In the case of `NC(=S)N/N=C/c1ccc(-c2ccc([N+](=O)[O-])cc2)o1` it was -0.83% (inactive).
The value for `CCOC(=O)N1CCN(S(=O)(=O)c2ccc(C(=O)Nc3sc4c(c3C#N)CCC4)cc2)CC1` was 4.62% (inactive).
As to `Cc1occc1C(=O)NCCCc1ccccc1`, the inhibition was 0.03% (inactive).
In the case of `CCC(=O)Nc1nc(C)c(-c2csc(Nc3ccc(S(=O)(=O)Nc4cc(C)on4)cc3)n2)s1` it was 6.43% (inactive); in that of `COc1cccc(-n2c(C)cc(/C=C3/C(=N)N4C(=NC3=O)SN=C4S(C)(=O)=O)c2C)c1`, 16.2% (inactive).
`CCNc1nc(SC(C)C(=O)Nc2ccccc2)nc(N(C)C)n1` (centres undefined): the inhibition was 0.28% (inactive).
Take `CC1Nc2ccccc2C(=O)N1NS(=O)(=O)c1ccccc1` (centres undefined): the inhibition is 1.49% (inactive).
The value for `Cc1cccc(C)c1OCC(=O)NCc1nnc(SCC(=O)NC2CCCCC2)n1C` was 3.03% (inactive); that for `O=C(NCc1ccccc1F)C1CCN(C(=O)c2sccc2-n2cccc2)CC1` was 3.14% (inactive); that for `Cc1cc(NS(=O)(=O)c2ccccc2)c([N+](=O)[O-])cc1C` was 14% (inactive).
The value for `O=[N+]([O-])c1ccc(O)c(NC(=S)Nc2ccccc2)c1` was -0.91% (inactive).
In the case of `CS(=O)(=O)c1ccc2nc(NC(=O)c3ccc(N4C(=O)CCC4=O)cc3)sc2c1` it was 5.15% (inactive); in that of `COc1ccc(C2=NN(c3ccccc3)C(=O)/C2=C\c2ccc(O)c(OC)c2)cc1`, 8.38% (inactive); in that of `CCOC(=O)C1CCCN(CC(=O)/C=C2/N(C)c3ccccc3C2(C)C)C1` (centres undefined), 9.72% (inactive).
Regarding `COc1cc([N+](=O)[O-])ccc1NC(=O)CCCOc1ccc(C)cc1`, the inhibition is 17.4% (inactive).
The value for `CCC(=O)c1ccc(N2CCN(S(=O)(=O)c3ccccc3)CC2)c(F)c1` was -2.32% (inactive).
Consider `CCCCNC(=O)CSc1nc2ccsc2c(=O)n1CCCC(=O)NCCc1ccc(S(N)(=O)=O)cc1`, for which the inhibition was 4.74% (inactive).
For the compound `CCC(=O)N(Cc1ccco1)C1CC(=O)N(c2ccccc2)C1=O` (centres undefined), the inhibition is 0.67% (inactive).
In the case of `Cc1cccc(NC(=S)NCCc2ccc3c(c2)OCCO3)c1C` it was 0.53% (inactive); in that of `COc1cc(C(=S)N2CCOCC2)ccc1OC(=O)c1cc([N+](=O)[O-])cc([N+](=O)[O-])c1`, 4.71% (inactive).
Consider `Cc1nc(SCC(=O)NCc2cccs2)nc(C)c1C`, for which the inhibition is 1.91% (inactive).
In the case of `C/C=C/c1ccc(OCCCCOc2ccc(OC)cc2)c(OC)c1` it was -1.18% (inactive); in that of `CSc1ccccc1NC(=O)CN(C)CC(=O)NCc1ccccc1`, -1.28% (inactive).
In the case of `O=C(CN(c1ccccc1)S(=O)(=O)c1ccccc1)NCCSc1nc2ccccc2s1` it was 4.5% (inactive); in that of `C=CCNc1nc2ccccc2c(=O)[nH]1`, 7.55% (inactive); in that of `CCc1nnc(NS(=O)(=O)c2ccc(NC(=S)NC(=O)c3ccccc3)cc2)s1`, 13.4% (inactive).
In the case of `CCOCCCNc1nc2c(C)cccn2c(=O)c1/C=C1\SC(=S)N(CC(C)C)C1=O` it was -0.56% (inactive); in that of `CCOc1ccccc1C(=O)Nc1nnc(SCC(=O)N2CCOCC2)s1`, 2.46% (inactive).
On to `N/C(=N\OC(=O)CCn1cccc(C(F)(F)F)c1=O)c1ccc(Cl)cc1`, for which the inhibition is -1.85% (inactive).
For `COc1cccc(/C=C(\CC(=O)O)c2nc3ccccc3s2)c1`, the inhibition is 11.8% (inactive).
In the case of `Cc1[nH]c2ccccc2c1/C=N/Nc1cccc(C(=O)O)c1`, the inhibition was 11.9% (inactive).
In the case of `CCN(CC)c1ccc(/C=C2/C(=O)ON=C2C)cc1` it was 15.8% (inactive).
On to `CCCc1nc(C)c(-c2ccc(OC)c(OC)c2)c(=O)[nH]1`, for which the inhibition was 2.27% (inactive).
In the case of `OCCC1CN(Cc2nc(-c3ccccc3)cs2)CCN1CCc1ccccc1` (centres undefined) it was 7.68% (inactive); in that of `COc1ccccc1NC(=O)Cn1nc(Cc2cccnc2)c2ccccc2c1=O`, 4.36% (inactive); in that of `CCCS(=O)(=O)N1CCCC(C(=O)NCc2ccc3c(c2)OCO3)C1` (centres undefined), 4.51% (inactive).
Take `Cn1c(=O)n(CCc2ccccc2)c(=O)c2c1ncn2Cc1ccccc1`: the inhibition is 2.43% (inactive).
For the compound `CC(=O)Nc1ccc(NC(=O)Cn2nc([N+](=O)[O-])c(Br)c2C)cc1`, the inhibition was -1.26% (inactive).
The value for `O=C(CCc1ccc(S(=O)(=O)NCc2ccccc2)cc1)NCc1cccnc1` was 6.09% (inactive); that for `COc1ccc(CNC(=O)c2csc(Cc3ccccc3)n2)cc1` was 2.78% (inactive).
The value for `O=C(c1ccco1)N1N=C(c2ccc(Br)cc2)CC1(O)C(F)(F)F` (centres undefined) was -1.14% (inactive); that for `CC1(CC(=O)N/N=C/c2cc([N+](=O)[O-])c(O)cc2O)OCCO1` was 9.24% (inactive).
The value for `CCCC1=[N+](CC(C)=O)CCn2c(C)ccc21` was 6.47% (inactive); that for `O=C(O)c1cccc(S(=O)(=O)Nc2ccccc2Cl)c1` was 0.86% (inactive); that for `CC(C(=O)N1CCN(C)CC1)N1C(=O)c2ccccc2C1=O` (centres undefined) was 7.24% (inactive).
With `C/C(=N/OCO/N=C(\C)c1ccccc1F)c1ccccc1F`, the inhibition was 1.08% (inactive).
As to `CC1CCCCC1NC(=O)CSc1nnnn1-c1ccccc1` (centres undefined), the inhibition is 2.02% (inactive).
As for `CCO[C@H]1OC(C(=O)N2CCOCC2)=C[C@@H](c2ccc(Br)cc2)[C@@H]1CCCO`, the inhibition was -2.33% (inactive).
`CCOC(=O)c1coc(CNC(=O)c2c(C)oc3c2CCCC3)c1`: the inhibition was 4.14% (inactive).
The value for `CC(=O)N1C(=O)/C(=C2\SC(=S)N(c3c(C)n(C)n(-c4ccccc4)c3=O)C2=O)c2ccccc21` was 9.72% (inactive); that for `Cc1cccc(/C=N/NC(=O)c2cc(-c3cccnc3)nc3ccccc23)c1` was 5.37% (inactive).
Regarding `CN(C(=O)c1cnc2n(c1=O)CCS2)C1CCCCC1`, the inhibition is 7.72% (inactive).
As to `CCCCN(C)C1=Nc2cccc3cccc1c23`, the inhibition was 26.3% (active).
In the case of `CCCC(=O)c1cn(CC(=O)OC)c2ccccc12` it was 1.35% (inactive).
The value for `Cc1ccc2c(c1)-c1c(cnn1CC(=O)N1CCCN(Cc3ccccc3F)C1)CO2` was 26.4% (active); that for `Cn1c(CNC(=O)c2ccccc2)nnc1SCC(=O)Nc1nccs1` was 0.84% (inactive); that for `CC(=O)NC(C)CCc1ccccc1` (centres undefined) was -2.08% (inactive).
The value for `COCCCNC(=O)c1cccc(OC)c1OC` was 3.12% (inactive); that for `COc1cc(NS(=O)(=O)c2ccc(NC(=S)NC(=O)C(C)(C)C)cc2)nc(OC)n1` was 4.8% (inactive); that for `CCc1cccc(CC)c1NC(=O)COn1nnc2ccc(C(F)(F)F)cc21` was -1.32% (inactive).
`c1cncc(Cc2cc3ccccc3[nH]2)c1`: the inhibition was 4.4% (inactive).
Take `COc1ccc(CC(=O)N/N=C/c2ccc(-c3ccc(F)cc3)o2)cc1OC`: the inhibition is 6.71% (inactive).
Turning to `O=C(Cc1c(Cl)cccc1Cl)NCCc1ccc(Cl)cc1`, the inhibition was 13.8% (inactive).
Turning to `COCCCNC(=O)Cn1nnc(-c2ccc(NC(=O)c3ccccc3F)cc2)n1`, the inhibition was 0.6% (inactive).
As for `O=C(CN1CCN(Cc2ccc(Cl)cc2)C1=O)NCCN1CCCC1`, the inhibition is 1.07% (inactive).
